Screen size: about 5,500 compounds; about 2,000 (36%) were called active. Roughly 18% stayed inconclusive and do not appear here. Cut-off read from the data, not from the text of the source: active = normalized growth mostly below about 0.91 (no sharp cut-off); inconclusive = no clear call, values can overlap the other calls; inactive = mostly above about 0.92. Some of the results follow.
Experiment: chemical genetic growth profiling, strain panel (AID 1159580);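 note: tested at 20 µM; growth read once vehicle control cultures reached saturation at 30 °C; 1 = growth at the plate median or of vehicle wells; lower values mean less growth of the strain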
Details: growth OD

Measured: normalized growth

CC1=C(C(C)O)C2=NC1C=c1[nH]c(c(C)c1C(C)O)=Cc1[nH]c(c(CCC(=O)O)c1C)C=c1[nH]c(c(C)c1CCC(=O)O)=C2 (stereo not drawn)
active: S. cerevisiae deletion strains, locus YLR113W, strain HOG1, active compounds read low 1.19 [resistant]
inactive: S. cerevisiae deletion strains, locus YJL187C, strain SWE1, active compounds read low 0.995 | S. cerevisiae deletion strains, locus YJR043C, strain POL32, active compounds read low 0.93 | S. cerevisiae deletion strains, locus YJR066W, strain TOR1, active compounds read low 1.02 | S. cerevisiae deletion strains, locus YKL009W, strain mrt4, active compounds read low 1.04 | S. cerevisiae deletion strains, locus YKL068W, active compounds read low 1.01 | S. cerevisiae deletion strains, locus YKL085W, strain MDH1 (second series), active compounds read low 1.02 | S. cerevisiae deletion strains, locus YKL085W, strain MDH1, active compounds read low 1.02 | S. cerevisiae deletion strains, locus YKL160W, strain elf1, active compounds read low 0.99 | S. cerevisiae deletion strains, locus YKL190W, strain CNB1, active compounds read low 1 | S. cerevisiae deletion strains, locus YKR001C, strain vps1, active compounds read low 1 | S. cerevisiae deletion strains, locus YKR026C, strain gcn3, active compounds read low 0.989 | S. cerevisiae deletion strains, locus YKR091W, strain srl3, active compounds read low 1 | S. cerevisiae deletion strains, locus YLL001W, strain dnm1, active compounds read low 0.988 | S. cerevisiae deletion strains, locus YLL026W, active compounds read low 0.992 | S. cerevisiae deletion strains, locus YLL041C, strain sdh2, active compounds read low 0.995 | S. cerevisiae deletion strains, locus YLR027C, strain aat2, active compounds read low 0.982 | S. cerevisiae deletion strains, locus YLR039C, strain RIC1, active compounds read low 1.04 | S. cerevisiae deletion strains, locus YLR058C, strain SHM2, active compounds read low 1 | S. cerevisiae deletion strains, locus YLR102C, strain apc9, active compounds read low 1.02 | S. cerevisiae deletion strains, locus YLR221C, strain rsa3, active compounds read low 0.967 | S. cerevisiae deletion strains, locus YLR258W, strain gsy2, active compounds read low 0.996 | S. cerevisiae deletion strains, locus YLR262C, strain YPT6 (second series), active compounds read low 1.06 | S. cerevisiae deletion strains, locus YLR262C, strain YPT6, active compounds read low 1.01 | S. cerevisiae deletion strains, locus YLR268W, strain sec22, active compounds read low 1.01 | S. cerevisiae deletion strains, locus YLR320W, strain mms22, active compounds read low 0.938 | S. cerevisiae deletion strains, locus YLR330W, strain CHS5, active compounds read low 1.01 | S. cerevisiae deletion strains, locus YLR342W, strain FKS1 (second series), active compounds read low 0.995 | S. cerevisiae deletion strains, locus YLR342W, strain FKS1, active compounds read low 0.987 | S. cerevisiae deletion strains, locus YLR357W, strain rsc2, active compounds read low 0.923 | S. cerevisiae deletion strains, locus YLR370C, strain arc18, active compounds read low 0.988 | S. cerevisiae deletion strains, locus YLR371W, strain rom2, active compounds read low 1.02 | S. cerevisiae deletion strains, locus YLR384C, strain iki3, active compounds read low 0.99 | S. cerevisiae deletion strains, locus YLR418C, strain cdc73, active compounds read low 0.937 | S. cerevisiae deletion strains, locus YML016C, strain PPZ1, active compounds read low 1.01 | S. cerevisiae deletion strains, locus YML032C, strain rad52, active compounds read low 1 | S. cerevisiae deletion strains, locus YML120C, strain ndi1, active compounds read low 1 | S. cerevisiae deletion strains, locus YML124C, strain tub3, active compounds read low 1.02 | S. cerevisiae deletion strains, locus YMR058W, strain fet3, active compounds read low 0.943 | S. cerevisiae deletion strains, locus YMR078C, strain ctf18, active compounds read low 1.03 | S. cerevisiae deletion strains, locus YMR125W, strain sto1, active compounds read low 1 | S. cerevisiae deletion strains, locus YMR129W, active compounds read low 0.986 | S. cerevisiae deletion strains, locus YMR205C, strain PFK2, active compounds read low 0.943 | S. cerevisiae deletion strains, locus YMR223W, strain ubp8, active compounds read low 0.976 | S. cerevisiae deletion strains, locus YMR231W, strain pep5, active compounds read low 0.98 | S. cerevisiae deletion strains, locus YMR307W, strain GAS1, active compounds read low 0.82 | S. cerevisiae deletion strains, locus YNL067W, strain RPL9B, active compounds read low 0.996 | S. cerevisiae deletion strains, locus YNL071W, strain lat1, active compounds read low 0.963 | S. cerevisiae deletion strains, locus YNL183C, strain NPR1, active compounds read low 1.02 | S. cerevisiae deletion strains, locus YNL209W, strain ssb2, active compounds read low 0.999 | S. cerevisiae deletion strains, locus YNL233W, strain BNI4, active compounds read low 0.994 | S. cerevisiae deletion strains, locus YNL248C, strain rpa49, active compounds read low 0.971 | S. cerevisiae deletion strains, locus YNL250W, strain rad50, active compounds read low 1.03 | S. cerevisiae deletion strains, locus YNL271C, strain bni1, active compounds read low 1.01 | S. cerevisiae deletion strains, locus YNL298W, strain CLA4, active compounds read low 1.02 | S. cerevisiae deletion strains, locus YNL307C, strain MCK1, active compounds read low 1.02 | S. cerevisiae deletion strains, locus YNL322C, strain KRE1 (second series), active compounds read low 0.99 | S. cerevisiae deletion strains, locus YNR049C, strain mso1, active compounds read low 0.998 | S. cerevisiae deletion strains, locus YNR052C, strain pop2, active compounds read low 1.02 | S. cerevisiae deletion strains, locus YOL012C, strain htz1 0.754 | S. cerevisiae deletion strains, locus YOL147C, strain pex11, active compounds read low 1.01 | S. cerevisiae deletion strains, locus YOR001W, strain rrp6, active compounds read low 1 | S. cerevisiae deletion strains, locus YOR061W, strain CKA2, active compounds read low 1.01 | S. cerevisiae deletion strains, locus YOR069W, strain VPS5, active compounds read low 1.01 | S. cerevisiae deletion strains, locus YOR070C, strain gyp1, active compounds read low 0.989 | S. cerevisiae deletion strains, locus YOR080W, strain dia2, active compounds read low 0.987 | S. cerevisiae deletion strains, locus YOR083W, strain WHI5, active compounds read low 0.986 | S. cerevisiae deletion strains, locus YOR106W, strain vam3, active compounds read low 0.94 | S. cerevisiae deletion strains, locus YOR136W, strain idh2, active compounds read low 1.01 | S. cerevisiae deletion strains, locus YOR144C, strain elg1, active compounds read low 1.02 | S. cerevisiae deletion strains, locus YOR184W, strain ser1, active compounds read low 0.972 | S. cerevisiae deletion strains, locus YOR231W, strain MKK1, active compounds read low 1.13 | S. cerevisiae deletion strains, locus YOR265W, strain rbl2, active compounds read low 0.995 | S. cerevisiae deletion strains, locus YOR270C, strain vph1, active compounds read low 0.915 | S. cerevisiae deletion strains, locus YOR290C, strain snf2, active compounds read low 0.984 | S. cerevisiae deletion strains, locus YOR316C, strain cot1, active compounds read low 1.02 | S. cerevisiae deletion strains, locus YPL051W, strain arl3, active compounds read low 0.984 | S. cerevisiae deletion strains, locus YPL055C, strain LGE1, active compounds read low 0.973 | S. cerevisiae deletion strains, locus YPL078C, strain atp4, active compounds read low 0.996 | S. cerevisiae deletion strains, locus YPL106C, strain sse1, active compounds read low 0.93 | S. cerevisiae deletion strains, locus YPL240C, strain hsp82, active compounds read low 0.996 | S. cerevisiae deletion strains, locus YPL256C, strain CLN2, active compounds read low 1.07 | S. cerevisiae deletion strains, locus YPR119W, strain clb2, active compounds read low 1.02 | S. cerevisiae deletion strains, locus YPR141C, strain kar3, active compounds read low 1.05 | S. cerevisiae deletion strains, locus YPR163C, strain tif3, active compounds read low 1.01 | S. cerevisiae deletion strains, locus YPR167C, strain met16, active compounds read low 1 | S. cerevisiae deletion strains, strain wtn01, active compounds read low 0.981 | S. cerevisiae strains, strain wild type, active compounds read low 0.968

From PubChem BioAssay AID1159580 (chemical genetic matrix, 2015)
